Data from PubChem BioAssay (Tox21).
“And” between values parts separate entries of the source, which are not always exact repeats. Equal values may be shown once. Results filed as inconclusive are left out. Some structures have more than one record in an assay (separate samples or runs), and their calls can disagree. The source made the active and inactive calls. Unless noted, calls come from the whole dose curve; as a rule, active = well fitted curve in the direction sought with a large enough effect in the repeat runs; inconclusive = weak or mixed curves; inactive = no such curve, though single readings can be large; an effect the other way counts as inactive or inconclusive.

What was measured:
[1] = qHTS assay to identify small molecule antagonists of the estrogen related receptor (ERR) signaling pathway from Tox21 library - cell viability counter screen (AID 1224834); note: nearly all actives have a fitted effect of over 30% in size; note: potency is the fitted concentration of half-maximal effect
Method in brief: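 Viability readout (CellTiter-Fluor fluorescence, 30 min at 37 C) multiplexed with the ERR assay; cells treated 17.5 h at 37 C with compounds delivered in DMSO.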

[2] = qHTS assay to identify small molecule agonists of the constitutive androstane receptor (CAR) signaling pathway - cell viability counter screen (AID 1224836); note: nearly all actives have a fitted effect of over 45% in size; note: potency is the fitted concentration of half-maximal effect
Method in brief: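 Compound titrations (15 concentrations) went onto HepG2-CYP2B6-hCAR cells 4 h after seeding, alongside PK11195 at a final 0.75 uM; a 23 h, 37 C/5% CO2 incubation preceded CellTiter-Fluor viability measurement.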

[3] = qHTS assay to identify small molecule antagonists of the constitutive androstane receptor (CAR) signaling pathway - cell viability counter screen (AID 1224837); note: nearly all actives have a fitted effect of over 45% in size; note: potency is the fitted concentration of half-maximal effect
Method in brief: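 Fluorescence from CellTiter-Fluor served as the viability signal. Human hepatoma HepG2 cells stably bearing hCAR and CYP2B6-2.2kb received compound plus CITCO (50 nM final) for 23 hr.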

[4] = qHTS assay to identify small molecule antagonists of the estrogen related receptor signaling pathway with the pleiotropic PPARgamma coactivator (PGC) from Tox21 10K library - cell viability counter screen (AID 1224840; active = well fitted cell-killing curve with a large enough effect in the repeat runs, not every such curve was filed as active; note: nearly all actives have a fitted effect of over 40% in size; note: potency is the fitted concentration of half-maximal effect)
Method in brief: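 Compounds in DMSO, alongside positive and negative controls, were pinned onto PGC/ERR cells (2,000 per well). Exposure lasted 17.5 hours at 37 C, followed by a 30-minute CellTiter-Fluor incubation and fluorescence reading.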

[5] = target: Thyrotropin receptor (Homo sapiens) (UniProt P16473); assay: qHTS assay to identify small molecule agonists of the thyroid stimulating hormone receptor (TSHR) signaling pathway (AID 1224843; calls by dose curve; note: nearly all actives have a fitted effect of over 45% in size; note: potency is the fitted concentration of half-maximal effect)
Chain of Thyrotropin receptor (Homo sapiens) (P16473 whole entry, looked up): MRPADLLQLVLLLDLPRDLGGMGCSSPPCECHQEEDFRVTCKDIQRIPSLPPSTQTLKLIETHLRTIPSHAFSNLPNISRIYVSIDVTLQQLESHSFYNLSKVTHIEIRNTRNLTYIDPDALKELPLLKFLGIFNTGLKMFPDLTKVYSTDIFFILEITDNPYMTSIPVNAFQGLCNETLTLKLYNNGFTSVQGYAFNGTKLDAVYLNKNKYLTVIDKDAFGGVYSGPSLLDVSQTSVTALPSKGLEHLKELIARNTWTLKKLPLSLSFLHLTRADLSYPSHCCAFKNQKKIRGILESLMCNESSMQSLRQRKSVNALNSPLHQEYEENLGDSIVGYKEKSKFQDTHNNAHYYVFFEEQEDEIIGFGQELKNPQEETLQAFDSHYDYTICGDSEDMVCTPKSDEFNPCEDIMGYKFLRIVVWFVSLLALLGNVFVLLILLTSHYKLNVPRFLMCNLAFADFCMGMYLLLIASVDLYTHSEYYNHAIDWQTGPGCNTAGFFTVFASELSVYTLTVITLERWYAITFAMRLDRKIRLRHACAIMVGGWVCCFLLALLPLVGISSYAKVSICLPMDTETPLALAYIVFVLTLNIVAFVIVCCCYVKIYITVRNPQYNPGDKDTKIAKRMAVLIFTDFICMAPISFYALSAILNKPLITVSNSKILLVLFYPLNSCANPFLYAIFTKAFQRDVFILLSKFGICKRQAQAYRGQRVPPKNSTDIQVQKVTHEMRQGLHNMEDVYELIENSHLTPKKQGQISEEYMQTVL
Method in brief: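 Cell line HEK293 with TSHR; density 800/well. Exposure 30 min RT. Readout HTRF cAMP (cAMP-d2/anti-cAMP-cryptate), 1 h RT before reading.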

[6] = qHTS assay to identify small molecule agonists of the hypoxia (HIF-1) signaling pathway - cell viability counter screen (AID 1224844; calls by dose curve; note: nearly all actives have a fitted effect of over 50% in size; note: potency is the fitted concentration of half-maximal effect)
Method in brief: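 Luminescent ATP content (CellTiter-Glo, 30 min, room temperature) served as the viability measure in HRE-bla ME-180 cells exposed to compounds for 17 hrs in low-serum medium (0.5% dialyzed FBS).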

[7] = qHTS assay to identify small molecule agonists of H2AX (AID 1224845; active = well fitted activation curve with a large enough effect in the signal ratio in the repeat runs, not every such curve was filed as active; the % refers to the signal ratio)
Method in brief: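 Wild-type CHO-K1 cells plated overnight, then exposed 3 hr at 37C to compounds at 15 concentrations (0.76% DMSO). Lysed, then HTRF anti-pH2AX(S139)-cryptate/anti-H2AX-d2 detection after 24 hr at room temperature; emissions 665 and 620 nm.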

[8] = qHTS assay to identify small molecule agonists of H2AX - cell viability counter screen (AID 1224847; calls by dose curve; note: nearly all actives have a fitted effect of over 30% in size; note: potency is the fitted concentration of half-maximal effect)
Method in brief: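 Read-out: CellTiter-Glo luminescence, 30 min RT. Cells: wild-type CHO-K1, 1000/well, 10% FBS, plated overnight at 37C. Treatment: 15 concentrations, 3 hr, 37C, 0.76% DMSO.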

[9] = qHTS RealTime-Glo MT Cell Viability Assay in HepG2 cells - 24 hour (AID 1224867); note: nearly all actives have a fitted effect of over 50% in size
Method in brief: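 HepG2 cells were seeded at 600 cells/well together with NanoLuc luciferase and a cell-permeant prosubstrate, preincubated 5 h at 37 C/5% CO2, then pin-dosed with compounds in DMSO. Nonlytic luminescence from viable cells was read at each time point.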

[10] = qHTS RealTime-Glo MT Cell Viability Assay in HEK293 cells - 32 hour (AID 1224868); note: nearly all actives have a fitted effect of over 50% in size; note: potency is the fitted concentration of half-maximal effect
Method in brief: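 HEK293 cells were seeded at 600 cells/well together with NanoLuc luciferase and cell-permeant prosubstrate, preincubated 5 h at 37 C/5% CO2, then given compound in DMSO by pintool. Luminescence from viable-cell prosubstrate reduction was read repeatedly over 40 h.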

[11] = A CellTox Green Cytotoxicity Assay to monitor cytotoxicity in HEK293 cells - 0 hour (AID 1224869); note: nearly all actives have a fitted effect of over 50% in size
Method in brief: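 Each value comes from one timepoint of a single continuous run in which HEK293 cells with CellTox Green were exposed to compound for up to 40 h at 37 C, dye fluorescence rising with cell death.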

[12] = target: Luciferin 4-monooxygenase (Photinus pyralis) (UniProt P08659); assay: qHTS assay to identify small molecule inhibitors of firefly luciferase (AID 1224835); note: series mostly up to about 120 µM; nearly all actives have a fitted effect of over 25% in size
Chain of Luciferin 4-monooxygenase (Photinus pyralis) (P08659 whole entry, looked up): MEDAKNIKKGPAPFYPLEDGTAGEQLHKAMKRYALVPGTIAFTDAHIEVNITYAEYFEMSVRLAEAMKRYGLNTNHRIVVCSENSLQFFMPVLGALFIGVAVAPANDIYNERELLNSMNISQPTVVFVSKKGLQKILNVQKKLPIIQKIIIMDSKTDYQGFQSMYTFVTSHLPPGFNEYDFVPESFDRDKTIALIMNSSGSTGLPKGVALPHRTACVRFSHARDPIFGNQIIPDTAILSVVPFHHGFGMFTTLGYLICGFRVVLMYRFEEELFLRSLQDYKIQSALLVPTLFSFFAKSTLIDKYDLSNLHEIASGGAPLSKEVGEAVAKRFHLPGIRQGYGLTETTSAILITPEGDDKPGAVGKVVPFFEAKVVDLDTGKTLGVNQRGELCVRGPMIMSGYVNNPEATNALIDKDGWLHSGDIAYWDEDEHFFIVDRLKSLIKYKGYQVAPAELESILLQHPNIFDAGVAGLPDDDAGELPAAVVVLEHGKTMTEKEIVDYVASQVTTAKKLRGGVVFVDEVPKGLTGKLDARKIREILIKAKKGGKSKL
Method in brief: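 Quantitative HTS format; KM concentrations of both substrates. Purified P. pyralis FLuc activity quantified from luminescence images.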

[13] = qHTS assay to identify small molecule antagonists of the estrogen related receptor signaling pathway with the pleiotropic PPARgamma coactivator (PGC) from Tox21 10K library (AID 1224841; call rule not given here; note: potency is the fitted concentration of half-maximal effect)
Method in brief: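 Compound exposure ran 18 hours at 37 C in PGC/ERR cells (2,000/well) that had first rested 6 hours in a 37 C/5% CO2 incubator. Luciferase activity was then detected with One-Glo after a 30-minute room-temperature step.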

[14] = qHTS assay to identify small molecule agonists of the estrogen related receptor signaling pathway with the pleiotropic PPARgamma coactivator (PGC) from Tox21 10K library (AID 1224842); note: nearly all actives have a fitted effect of over 15% in size
Method in brief: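 PGC/ERR reporter cells (NTP line) were seeded 2,000 per well, rested 6 h at 37 C/5% CO2, then pin-dosed with compounds in DMSO for 18 h at 37 C; luciferase read by One-Glo luminescence after 30 min at room temperature.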

[15] = qHTS assay to identify small molecule agonists of the hypoxia (HIF-1) signaling pathway (AID 1224846; active = well fitted activation curve with a large enough effect in the signal ratio in the repeat runs, not every such curve was filed as active; the % refers to the signal ratio)
Method in brief: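 Measured by blue/green FRET after loading CCF4-AM: beta-lactamase expressed from a hypoxia response element in ME-180 cells. Test agents were delivered in DMSO and left 17 hrs; cells had been plated 5 hrs earlier in low-serum (0.5% dialyzed FBS) medium.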

[16] = qHTS assay to identify small molecule antagonists of the estrogen related receptor (ERR) signaling pathway from Tox21 library (AID 1224848); note: nearly all actives have a fitted effect of over 50% in size; note: potency is the fitted concentration of half-maximal effect
Method in brief: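 Screening used an ERR reporter line supplied by NTP, exposed for 18 h at 37 C to library compounds delivered in DMSO. Signal was luciferase luminescence developed with ONE-Glo at room temperature for 30 min.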

[17] = target: Nuclear receptor subfamily 1 group I member 3 (Homo sapiens) (UniProt Q14994); assay: qHTS assay to identify small molecule antagonists of the constitutive androstane receptor (CAR) signaling pathway (AID 1224838);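 note: HepG2 cells stably expressing hCAR with CYP2B6 luciferase reporter stimulated by CITCO; nearly all actives have a fitted effect of over 40% in size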; note: potency is the fitted concentration of half-maximal effect
Chain of Nuclear receptor subfamily 1 group I member 3 (Homo sapiens) (Q14994 whole entry, looked up): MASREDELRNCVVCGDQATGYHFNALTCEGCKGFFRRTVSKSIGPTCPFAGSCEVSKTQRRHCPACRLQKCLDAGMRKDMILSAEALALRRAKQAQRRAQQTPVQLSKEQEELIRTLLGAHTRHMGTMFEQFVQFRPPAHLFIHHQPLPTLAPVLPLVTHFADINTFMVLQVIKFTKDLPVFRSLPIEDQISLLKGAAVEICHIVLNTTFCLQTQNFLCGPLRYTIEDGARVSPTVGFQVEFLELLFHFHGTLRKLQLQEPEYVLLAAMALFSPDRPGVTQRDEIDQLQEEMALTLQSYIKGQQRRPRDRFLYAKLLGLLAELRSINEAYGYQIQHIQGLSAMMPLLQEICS
Method in brief: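 Quantitative HTS in double-stable HepG2-CYP2B6-hCAR cells. After 4 h plating, cells get compound (15 concentrations) and CITCO at 50 nM final, incubate 24 h at 37 C, then ONE-Glo luminescence is read.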

[18] = target: Nuclear receptor subfamily 1 group I member 3 (Homo sapiens) (UniProt Q14994); assay: qHTS assay to identify small molecule agonists of the constitutive androstane receptor (CAR) signaling pathway (AID 1224839);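 note: HepG2 cells stably carrying human CAR and a CYP2B6 luciferase reporter; series mostly up to about 92 µM; nearly all actives have a fitted effect of over 15% in size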
Method in brief: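 In this screen, CAR-driven CYP2B6 promoter activity is measured by luminescence in HepG2-CYP2B6-hCAR cells after 24 h with test compounds and 0.75 uM PK11195 (final concentration).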

Measured: Potency

CCc1cc(C(N)=S)ccn1
not listed: [12] | [13] | [14] | [15] | [16] | [17] | [18]
inactive: all other assays above

COC(=O)C1CCC(C(=O)OC)CC1 (stereo not given)
not listed: [17] | [18]
inactive: all other assays above

C#C[C@]1(O)CC[C@H]2[C@@H]3CCc4cc(O)ccc4[C@H]3CC[C@@]21C
active: [1] 27.1 µM and 19.3 µM and 8.41 µM | [5] 13.6 µM and 21.7 µM and 8.41 µM | [8] 100 µM and 61.9 µM | [10] 8.65 µM and 19.5 µM
inactive: [12] | [2] | [3] | [6] | [7] | [15] | [9] | [11]

CC1=NN(c2ccccc2)C(=O)C1
not listed: [13] | [14] | [15] | [16] | [17] | [18]
inactive: all other assays above

O=C(O)Cc1cccc2ccccc12
inactive and 4.36 µM (active): [6]
not listed: [13] | [14] | [16] | [17] | [18]
inactive: all other assays above

NC(N)=NC(N)=NCCc1ccccc1
not listed: [4] | [13] | [14] | [16] | [17] | [18]
inactive: all other assays above

COc1cc2c(c(OC)c1OC)-c1ccc(OC)c(=O)cc1[C@@H](NC(C)=O)CC2
inactive: [1] | [12] | [2] | [7] | [15] | [8] | [9] | [11]
48.4 µM (active) and inactive: [6]
active: [10] 24.3 nM
2.4 µM (active) and inactive: [4]

CC(C)=CCC/C(C)=C/CO
not listed: [13] | [14] | [15] | [16] | [17] | [18]
inactive: all other assays above

CO[C@H]1C=CO[C@@]2(C)Oc3c(C)c(O)c4c(O)c(c(/C=N/N5CCN(C)CC5)c(O)c4c3C2=O)NC(=O)/C(C)=C\C=C[C@H](C)[C@H](O)[C@@H](C)[C@@H](O)[C@@H](C)[C@H](OC(C)=O)[C@@H]1C
54.8 µM (active) and inactive: [17]
active: [1] 27.4 µM and 31 µM and 23.7 µM | [2] 27.4 µM | [3] 30.8 µM | [4] 27.4 µM | [13] 48.8 µM and 23.7 µM | [16] 48.8 µM and 23.7 µM | [10] 19.6 µM and 9.88 µM
not listed: [7] | [12] | [15]
inactive: all other assays above

O=[N+]([O-])c1ccc(O)cc1
active: [1] 50.4 µM and 30.6 µM and 54.5 µM | [2] 50.4 µM
not listed: [3] | [4] | [13] | [14] | [16]
inactive: all other assays above

Oc1cccc(O)c1
18.8 nM (active) and inactive: [13]
not listed: [4] | [17] | [18]
inactive: all other assays above

Cn1cnc2c1c(=O)[nH]c(=O)n2C
not listed: [13] | [14] | [15] | [16] | [18]
inactive: all other assays above
